Screens deposited in PubChem by several laboratories.
Sampled rows, rich in hits. Any-hit rate of the full collection: about 0.9%.
PfHsp40 rescue – rescue of yeast from PfHsp40 toxicity, primary screen, S. cerevisiae, ATP luminescence | 340,000 compounds, 0.68% hits | S. cerevisiae expressing PfHsp40, growth rescue | growth rescue, % at 12.5 µM; in the data active = growth rescue above about 28%, passing the limit was not always enough;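 note: yeast W303a lacking pdr1 and pdr3 grown in galactose medium; growth measured after three days at 30 °C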
Mtb bLac sens – beta-lactam sensitization of Mtb H37Rv, H37Rv; M. tuberculosis H37Rv growth with meropenem, percent inhibition; AID 434955, 2010; inhibition, % at 25 µM; 330,000 compounds, 0.27% hits; call rule not given here;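 note: growth measured after seven days incubation then overnight dye step; 0% = bacteria only wells and 100% = bacteria with antibiotic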
Sa RN4220 lethal – growth inhibition of S. aureus RN4220, primary screen, OD600. 16 h. inhibition, % (no concentration beside the values). 330,000 compounds, 0.33% hits; in the data active = inhibition above about 85%;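 note: plate controls were untreated cells for no effect and reference antibiotic for full effect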
Sa ugtP lethal – growth inhibition of ugtP-null S. aureus, primary screen, RN4220 ugtP deletion, OD600 | 16 h | growth inhibition, % (no concentration beside the values) | 330,000 compounds, 0.54% hits | AID 1259309, 2017; in the data active = growth inhibition above about 68%;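 note: plate controls were untreated wells for no effect and antibiotic for full effect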
BioA inh – M. tuberculosis BioA enzyme inhibitors, primary screen, biochemical, plate reader, single point, HTS; 7,8-diaminopelargonic acid synthase BioA (Mycobacterium tuberculosis); purified M. tuberculosis BioA enzyme; inhibition, % at 9.99 µM; 360,000 compounds, 0.096% hits; AID 602481, 2012; in the data active = inhibition above about 40%
* hit, by the source's call; ? = inconclusive; nt = not tested or not shown.

SMILES | PfHsp40 rescue | Mtb bLac sens | Sa RN4220 lethal | Sa ugtP lethal | BioA inh
Cc1ccc(N2C(=O)N3C(c4ccc(F)cc4)C4C(=O)N(C5CCCCC5)C(=O)C4[C@]3(C)C2=O)cc1 (stereo not given in full) | nt | nt | 4.3 | -0.3 | nt
Cc1cc(N2CCN(C)CC2)nc2ccc(NC(=S)NCCN3CCc4ccccc4C3)cc12 | 48.7* | 0.1 | 3.0 | -0.2 | 0.9
CC(C)(C)c1ccc2c(c1)OC(C(=O)NN=Cc1ccc([N+](=O)[O-])o1)CO2 (stereo not given) | nt | nt | 99.9* | 99.5* | nt
CC(C)[C@H](CN1CCC[C@H]1CN1C(N)=NC[C@@H]1Cc1ccccc1)N1C[C@@H](Cc2ccccc2)N(CCc2ccc(Cl)c(Cl)c2)C1=N | 35.4* | 100.1 | nt | nt | 0.2
O=C(Nc1ccccc1)NC1(C(=O)NCc2ccc3c(c2)OCO3)CCCCC1 | 0.5 | 4.1 | 9.1 | 99.8* | -4.6
COc1ccc(Cl)cc1NC(=S)NC(=O)c1ccc2c(c1)OCO2 | 0.9 | 10.5 | -2.5 | -5.0 | -1.8
CN(CC(=O)Nc1ccc(Cl)c(C(F)(F)F)c1)CC(=O)NC1CCCCC1 | 1.4 | 1.9 | 2.7 | -9.7 | 0.7
O=C(NCc1ccccn1)C(=O)NCC1OCCN1S(=O)(=O)c1ccc([N+](=O)[O-])cc1 (stereo not given) | 106.8* | 12.1 | 10.0 | 4.2 | -0.5
COC(=O)c1c(NC(=S)Nc2cc(OC)c(Cl)cc2OC)sc2c1CCCCC2 | -0.4 | 2.8 | -9.8 | 13.8 | -0.5
NC(=O)C1CC2(CC(c3cccc(NC(=O)C4CCC(=O)N4)c3)=NO2)CN1C(=O)c1ccccc1C(=O)c1ccccc1 (stereo not given) | nt | nt | 4.8 | -2.5 | nt
Cn1cncc1C#Cc1ccc2cc(CCCO)oc(=O)c2c1 | -1.9 | -0.5 | 8.5 | 5.3 | -1.2
C[C@]12C(=O)N(c3ccc(F)cc3)C(=O)N1[C@H]1c3ccccc3OC[C@@H]1[C@H]2c1ccccc1 | 93.8* | 11.2 | -23.6 | -11.8 | -0.9
O=C(Nc1cc(Cl)cc(Cl)c1)Nc1cnccn1 | -0.6 | 63.5 | 99.6* | 100.1* | -1.4
COc1ccc(/C=N/Nc2ccc([N+](=O)[O-])cc2)cc1O | 41.5* | 88.2 | nt | nt | 1.6
COc1ccc(NC(=O)Nc2ccc3c(c2)C(=O)N(C(C)CO)CC(C)C(CN(C)C(=O)Nc2ccc4c(c2)OCO4)O3)cc1 (stereo not given) | nt | nt | 6.0 | 7.7 | nt
O=C1CCC(O)CCN1C(CSc1ccc(Br)cc1)Cc1ccccc1 (stereo not given) | nt | nt | 4.3 | 28.6 | nt
CN1/C(=C/c2cc[n+](C)c3ccccc23)C=Cc2ccccc21 | -0.9 | nt | 99.5* | 95.7* | nt
CC[n+]1c(/C=C/C=C/c2ccc(N(C)C)cc2)sc2ccccc21 | 244.7* | 0.5 | 88.4* | 81.8* | -0.5
Cc1cc(C)cc(C(=O)NC(=S)Nc2ccc(Cc3ccncc3)cc2)c1 | 5.4 | 54.6 | 1.7 | 86.7* | 1.8
Clc1cccc(N/N=C(\Cc2nc3ccccc3[nH]2)c2ccccc2)c1 | 425.7* | 12.6 | nt | nt | 0.7
CCCCCCC=Cc1ccc(C2C3C=CCC(C)C3C(=O)N2Cc2ccccc2)c(F)c1 (stereo not given) | nt | nt | 1.5 | 5.7 | nt
CCc1ccc2c(c1)/C(=C/C(=O)c1cccs1)C(=O)N2 | 1.2 | 100.0 | 97.0* | 97.1* | -0.7
Cc1ccc(C(=O)NN=Cc2cc(Br)c(Br)o2)cn1 | nt | nt | -1.2 | 3.0 | nt
COc1ccc2c(c1)OC[C@H]1[C@H]2N2C(=O)c3cc(OC)ccc3NC(=O)[C@@]2(C)[C@H]1c1ccccc1 | 116.5* | 98.9 | nt | nt | -0.4
CCC(C)C(NC(=O)OCc1ccccc1)c1nnc(C(NC(=O)OCc2ccccc2)C(C)CC)o1 (stereo not given) | nt | nt | 2.9 | 4.0 | nt
SMILES | PfHsp40 rescue | Mtb bLac sens | Sa RN4220 lethal | Sa ugtP lethal | BioA inh
COc1cc(C=C2NC(=O)N(Cc3ccccc3F)C2=O)cc(OC)c1O | nt | nt | -9.8 | -8.7 | nt
O=C(/C(N=Nc1cccc(C(F)(F)F)c1)=C(/O)c1cccs1)C(F)(F)F | 194.8* | 45.9 | 81.4 | 84.6 | nt
COc1ccc(-c2sc3cc(OC)c(OC)cc3c2C#CCCO)cc1 | -0.1 | nt | -9.9 | -12.3 | 1.0
COc1ccc2sc(-c3ccccc3OC)c(C#Cc3cncn3C)c2c1 | 5.3 | 95.0 | 65.6 | 75.8 | -1.5
C/C=C/c1ccc(OCCOc2cc(C=O)ccc2OC)c(OC)c1 | 39.3* | 40.8 | 2.2 | 38.1 | nt
CC(C)Oc1ccc(Cc2cnc(N)nc2N)cc1 | 0.0 | 4.3 | 17.3 | 91.4* | nt
CC(C=NNC(=O)CSc1ccccn1)=Cc1ccc(C(C)C)cc1 | nt | nt | 1.1 | -18.7 | nt
COc1ccc([N+](=O)[O-])cc1NC(=O)Nc1ccccc1 | -1.0 | -2.1 | 95.2* | 83.4* | 5.5
O=[N+]([O-])c1ccc(O)c2ncccc12 | ? | 81.8 | 98.9* | 99.2* | 1.8
O=C1c2cccc3c(N4CCOCC4)c([N+](=O)[O-])cc(c23)C(=O)N1c1cccc2ccccc12 | 0.0 | 99.4 | 95.2* | 97.5* | nt
O=C(CC1CC=CCCC(Cc2ccc(F)cc2)C(=O)OCC(Cc2c[nH]c3ccccc23)NC1=O)NCCO (stereo not given) | nt | nt | 4.6 | 2.2 | nt
CCCCSC(N)=NN=Cc1cc(C)ccc1O | nt | nt | 5.8 | 2.2 | nt
CC1Oc2ccccc2N(CC(=O)c2ccccc2)C1=O (stereo not given) | 0.9 | 17.8 | -0.4 | 3.4 | 0.3
CCN1CC2C3C(=O)N(Cc4ccccc4)C(=O)C3[C@](CC)(C1=O)N2C(=O)c1ccc(F)cc1 (stereo not given in full) | nt | nt | 7.3 | 1.6 | nt
Cc1ccc2nc(Cl)c(C=NNC(=O)C3CC3c3ccccc3)cc2c1 (stereo not given) | nt | nt | -2.1 | -2.5 | nt
COC12C(COC(N)=O)C3=C(C(=O)C(C)=C(N)C3=O)N1CC1C2N1C (stereo not given) | -0.2 | 100.1 | 100.0* | 100.3* | 0.0
NC(=O)C1CC2(CC(c3cccc(NC(=O)CC(c4ccccc4)c4ccccc4)c3)=NO2)CN1C(=O)CC(c1ccccc1)c1ccccc1 (stereo not given) | nt | nt | -4.6 | -2.2 | nt
CC(C)[C@@H]1CN=C(N)N1C[C@@H]1CCCN1C[C@H](C)N1C[C@@H](Cc2ccccc2)N(CCc2ccc(Cl)c(Cl)c2)C1=N | 3.9 | 99.5 | 100.7* | 100.5* | 0.1
COc1cc2c(cc1OC)C(c1ccc(O)cc1)NCC2 (stereo not given) | 74.3* | 1.2 | 1.7 | 4.7 | -0.9
CC(C)CC(NC(=O)c1nc[nH]c1C(=O)NCc1ccc(CNC(=O)OC(C)(C)C)cc1)C(=O)OC(C)(C)C (stereo not given) | nt | nt | 2.9 | -6.5 | nt
Oc1ccc(Cl)cc1C1=NNC(c2cccs2)C1 (stereo not given) | -0.2 | -4.7 | 96.0* | 98.8* | 1.8
Oc1c(I)cc(Cl)c2cccnc12 | 246.2* | 98.3 | 98.9* | 99.8* | -1.3
CCC(CO)NC(=O)C1C=C2c3cccc4c3c(cn4C)CC2N(C)C1 (stereo not given) | nt | nt | 8.6 | 8.6 | nt
C#CCOCCOCCOCCNc1nc(N2CCOCC2)nc(N2CCN(C(=O)CCCCCCCCCCNC(=O)C(CO)n3cc(CCCCCN)nn3)CC2)n1 (stereo not given) | nt | nt | 6.2 | 5.6 | nt
